Assay results from ChEMBL document CHEMBL3988442, “University of Dundee, Small-Polar-MMV Screening Library” (2021).
For some assays here: Entries with a potency or affinity are not part of this list.

How the values were obtained:
Set-up in all cases: scale not given: direction of the effect not stated beside the values
[1] = target: Protein translocase subunit SecA (Escherichia coli (strain K12)) (UniProt P10408); assay: Assay to Identify E. coli SecA ATPase Inhibitors; format: functional; settings: 30 µM
Sequence of Protein translocase subunit SecA (Escherichia coli (strain K12)) (P10408 whole entry): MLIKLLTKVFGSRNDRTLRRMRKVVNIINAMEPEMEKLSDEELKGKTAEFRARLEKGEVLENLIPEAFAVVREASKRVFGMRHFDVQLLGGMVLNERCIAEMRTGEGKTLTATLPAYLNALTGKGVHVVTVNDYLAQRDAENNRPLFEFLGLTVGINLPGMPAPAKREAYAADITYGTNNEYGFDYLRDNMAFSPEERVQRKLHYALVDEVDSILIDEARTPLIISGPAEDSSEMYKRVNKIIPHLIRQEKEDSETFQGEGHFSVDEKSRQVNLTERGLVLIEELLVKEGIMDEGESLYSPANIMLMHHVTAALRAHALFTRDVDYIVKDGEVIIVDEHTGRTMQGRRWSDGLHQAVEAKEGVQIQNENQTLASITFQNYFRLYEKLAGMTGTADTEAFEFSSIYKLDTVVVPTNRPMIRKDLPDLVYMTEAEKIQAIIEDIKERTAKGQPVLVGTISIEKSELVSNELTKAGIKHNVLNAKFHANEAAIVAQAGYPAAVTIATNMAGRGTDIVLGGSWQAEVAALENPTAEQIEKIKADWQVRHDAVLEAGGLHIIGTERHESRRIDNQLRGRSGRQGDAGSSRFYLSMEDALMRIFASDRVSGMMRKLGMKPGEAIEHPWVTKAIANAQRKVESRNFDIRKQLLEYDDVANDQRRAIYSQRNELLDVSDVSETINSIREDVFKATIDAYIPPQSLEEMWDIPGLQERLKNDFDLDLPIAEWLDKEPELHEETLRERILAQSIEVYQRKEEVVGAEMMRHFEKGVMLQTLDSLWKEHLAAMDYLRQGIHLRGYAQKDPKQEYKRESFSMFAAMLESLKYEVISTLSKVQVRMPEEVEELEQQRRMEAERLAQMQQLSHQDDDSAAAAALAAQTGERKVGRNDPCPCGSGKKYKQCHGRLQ

[2] = target: T1, Ubiquitin-activating enzyme e1, putative (Leishmania donovani (strain BPK282A1)) (UniProt E9BSI1); assay: Leishmania donovani Ubiquitin Activating Enzyme (LdE1); format: functional; settings: 30 µM
T1 sequence (whole entry): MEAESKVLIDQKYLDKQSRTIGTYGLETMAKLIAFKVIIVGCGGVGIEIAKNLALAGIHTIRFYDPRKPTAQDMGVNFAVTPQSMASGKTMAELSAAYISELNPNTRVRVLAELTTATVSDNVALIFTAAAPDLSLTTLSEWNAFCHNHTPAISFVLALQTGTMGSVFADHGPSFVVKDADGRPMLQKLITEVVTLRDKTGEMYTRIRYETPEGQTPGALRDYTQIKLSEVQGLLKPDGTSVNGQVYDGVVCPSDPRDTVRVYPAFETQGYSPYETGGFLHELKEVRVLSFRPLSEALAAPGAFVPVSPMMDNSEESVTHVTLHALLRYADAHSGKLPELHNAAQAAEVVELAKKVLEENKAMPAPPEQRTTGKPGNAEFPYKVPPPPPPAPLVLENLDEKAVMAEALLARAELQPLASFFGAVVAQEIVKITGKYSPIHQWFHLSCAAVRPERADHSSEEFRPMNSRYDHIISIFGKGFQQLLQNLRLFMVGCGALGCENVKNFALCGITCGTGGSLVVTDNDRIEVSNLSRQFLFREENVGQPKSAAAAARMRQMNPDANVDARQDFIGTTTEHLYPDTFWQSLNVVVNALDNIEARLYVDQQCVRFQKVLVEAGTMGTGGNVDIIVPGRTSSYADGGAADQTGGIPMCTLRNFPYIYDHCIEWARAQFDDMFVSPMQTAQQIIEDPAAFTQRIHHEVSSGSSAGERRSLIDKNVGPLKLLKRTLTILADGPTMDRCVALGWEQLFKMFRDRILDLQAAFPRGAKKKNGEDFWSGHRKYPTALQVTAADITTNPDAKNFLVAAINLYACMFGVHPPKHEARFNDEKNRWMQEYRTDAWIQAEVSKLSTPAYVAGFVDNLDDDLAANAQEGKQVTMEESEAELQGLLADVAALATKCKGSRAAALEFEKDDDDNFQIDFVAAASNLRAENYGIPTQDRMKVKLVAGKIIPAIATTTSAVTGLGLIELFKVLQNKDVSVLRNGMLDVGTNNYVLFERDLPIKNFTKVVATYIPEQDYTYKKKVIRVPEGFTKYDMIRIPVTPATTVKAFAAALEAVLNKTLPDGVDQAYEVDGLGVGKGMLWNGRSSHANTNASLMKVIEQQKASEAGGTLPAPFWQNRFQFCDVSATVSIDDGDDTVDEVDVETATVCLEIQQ

[3] = target: AMP-activated protein kinase, AMPK (Homo sapiens) (UniProt P54646+O43741+P54619+Q9UGJ0+Q9Y478+Q13131+Q9UGI9); assay: AMP-dependent Kinase enzyme assay. An in vitro enzyme assay that detects ADP turnover that is directly proportional to AMPK activity. This uses naive AMPK that is activated during the assay with MK-8722; format: functional; settings: 30 µM
[4] = target: Sialic acid-binding Ig-like lectin 9 (Homo sapiens) (UniProt Q9Y336); assay: Hs-Siglec9 ALPHAscreen SOP 20170721; settings: 10 µM
Sequence of Sialic acid-binding Ig-like lectin 9 (Homo sapiens) (Q9Y336 whole entry): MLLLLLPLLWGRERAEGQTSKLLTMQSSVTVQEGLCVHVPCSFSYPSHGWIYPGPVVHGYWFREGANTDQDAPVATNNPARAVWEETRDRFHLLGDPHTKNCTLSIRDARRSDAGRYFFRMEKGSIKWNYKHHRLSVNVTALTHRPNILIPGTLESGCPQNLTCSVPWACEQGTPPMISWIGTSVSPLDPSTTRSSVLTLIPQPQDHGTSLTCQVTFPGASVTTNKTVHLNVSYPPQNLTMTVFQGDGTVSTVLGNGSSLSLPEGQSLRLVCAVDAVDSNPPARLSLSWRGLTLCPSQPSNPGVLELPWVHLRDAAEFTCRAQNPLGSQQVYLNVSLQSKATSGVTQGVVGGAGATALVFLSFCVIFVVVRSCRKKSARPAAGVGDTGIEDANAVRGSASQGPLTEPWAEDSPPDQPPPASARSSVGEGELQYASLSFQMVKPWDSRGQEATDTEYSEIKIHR

Trypanosoma cruzi = assay: Trypanosoma cruzi phosphomannomutase and mannose-1-phosphate guanylyltransferase assay; format: functional; settings: 10 µM
[5] = target: T2, Arginase-2, mitochondrial (Homo sapiens) (UniProt P78540); assay: in vitro enzyme assay to detect the production of urea directly proportional to the activity of Arginase II; format: functional; settings: 33.3 µM; note: in the data most compounds retested in dose-response had high values
T2 sequence (whole entry): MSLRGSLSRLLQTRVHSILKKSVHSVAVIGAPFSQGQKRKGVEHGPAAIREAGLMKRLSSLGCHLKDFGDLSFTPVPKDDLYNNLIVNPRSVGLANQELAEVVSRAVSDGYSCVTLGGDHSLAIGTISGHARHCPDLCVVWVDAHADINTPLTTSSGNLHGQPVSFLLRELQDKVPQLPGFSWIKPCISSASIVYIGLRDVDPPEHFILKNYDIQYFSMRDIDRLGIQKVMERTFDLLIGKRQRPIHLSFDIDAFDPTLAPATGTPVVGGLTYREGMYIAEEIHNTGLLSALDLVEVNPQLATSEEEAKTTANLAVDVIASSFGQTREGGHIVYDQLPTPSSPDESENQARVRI

[6] = target: T3, Proteasome subunit beta (Trypanosoma cruzi) (UniProt O96673); assay: Trypanosoma cruzi proteasome chymotrypsin-like activity (TcProtChymo) assay.; note: in the data most compounds retested in dose-response had high values; format: functional; settings: 9.37 µM
T3 sequence (whole entry): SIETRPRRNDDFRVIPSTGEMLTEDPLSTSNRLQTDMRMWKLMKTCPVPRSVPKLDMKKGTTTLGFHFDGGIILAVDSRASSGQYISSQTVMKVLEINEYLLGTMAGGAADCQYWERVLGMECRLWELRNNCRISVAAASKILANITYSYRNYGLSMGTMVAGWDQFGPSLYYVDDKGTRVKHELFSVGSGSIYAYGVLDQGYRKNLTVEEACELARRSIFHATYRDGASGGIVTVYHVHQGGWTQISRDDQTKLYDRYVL

Homo sapiens = species: Homo sapiens; assay: To identify inhibition of the IFN signalling (Jak-Stat) pathway via expression of an eGFP reporter gene under the control of an IFN-stimulated response element (ISRE) containing MxA promoter.; format: functional; settings: 30 µM
[7] = target: T4, Tyrosyl-tRNA synthetase, putative (Trypanosoma cruzi (strain CL Brener)) (UniProt Q4DSP6); assay: Trypanosoma cruzi tyrosyl tRNA synthetase (TcYRS) _High Tyrosine SOP; format: functional; settings: 30 µM; note: in the data most compounds retested in dose-response had high values
T4 sequence (whole entry): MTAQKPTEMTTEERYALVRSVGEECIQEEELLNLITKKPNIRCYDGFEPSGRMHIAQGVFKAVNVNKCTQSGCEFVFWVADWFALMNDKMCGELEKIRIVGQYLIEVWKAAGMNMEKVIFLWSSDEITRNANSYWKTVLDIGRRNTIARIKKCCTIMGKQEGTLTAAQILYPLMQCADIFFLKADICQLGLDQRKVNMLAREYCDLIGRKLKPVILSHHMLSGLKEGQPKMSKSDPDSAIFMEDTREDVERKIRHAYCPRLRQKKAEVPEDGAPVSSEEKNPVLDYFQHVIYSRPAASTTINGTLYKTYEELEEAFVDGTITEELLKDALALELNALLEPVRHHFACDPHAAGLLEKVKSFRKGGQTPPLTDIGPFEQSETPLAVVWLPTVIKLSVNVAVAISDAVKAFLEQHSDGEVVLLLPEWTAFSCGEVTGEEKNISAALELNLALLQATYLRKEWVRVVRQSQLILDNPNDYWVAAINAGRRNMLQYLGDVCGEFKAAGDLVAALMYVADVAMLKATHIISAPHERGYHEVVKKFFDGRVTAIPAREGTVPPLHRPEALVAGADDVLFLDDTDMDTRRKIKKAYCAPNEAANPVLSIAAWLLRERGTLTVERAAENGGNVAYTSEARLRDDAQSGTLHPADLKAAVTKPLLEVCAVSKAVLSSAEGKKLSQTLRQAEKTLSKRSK

[8] = target: T4, Tyrosyl-tRNA synthetase, putative (Trypanosoma cruzi (strain CL Brener)); assay: Trypanosoma cruzi tyrosyl tRNA synthetase (TcYRS) SOP; format: functional; settings: 30 µM
[9] = target: Chromo domain-containing protein 1 (Saccharomyces cerevisiae (strain ATCC 204508 / S288c) (Baker's yeast)) (UniProt P32657); assay: ScCHD-1 Enzyme Inhibition Assay; format: functional; settings: 30 µM; note: in the data most compounds retested in dose-response had high values
Sequence of Chromo domain-containing protein 1 (Saccharomyces cerevisiae (strain ATCC 204508 / S288c) (Baker's yeast)) (P32657 whole entry, the tested form may be a part): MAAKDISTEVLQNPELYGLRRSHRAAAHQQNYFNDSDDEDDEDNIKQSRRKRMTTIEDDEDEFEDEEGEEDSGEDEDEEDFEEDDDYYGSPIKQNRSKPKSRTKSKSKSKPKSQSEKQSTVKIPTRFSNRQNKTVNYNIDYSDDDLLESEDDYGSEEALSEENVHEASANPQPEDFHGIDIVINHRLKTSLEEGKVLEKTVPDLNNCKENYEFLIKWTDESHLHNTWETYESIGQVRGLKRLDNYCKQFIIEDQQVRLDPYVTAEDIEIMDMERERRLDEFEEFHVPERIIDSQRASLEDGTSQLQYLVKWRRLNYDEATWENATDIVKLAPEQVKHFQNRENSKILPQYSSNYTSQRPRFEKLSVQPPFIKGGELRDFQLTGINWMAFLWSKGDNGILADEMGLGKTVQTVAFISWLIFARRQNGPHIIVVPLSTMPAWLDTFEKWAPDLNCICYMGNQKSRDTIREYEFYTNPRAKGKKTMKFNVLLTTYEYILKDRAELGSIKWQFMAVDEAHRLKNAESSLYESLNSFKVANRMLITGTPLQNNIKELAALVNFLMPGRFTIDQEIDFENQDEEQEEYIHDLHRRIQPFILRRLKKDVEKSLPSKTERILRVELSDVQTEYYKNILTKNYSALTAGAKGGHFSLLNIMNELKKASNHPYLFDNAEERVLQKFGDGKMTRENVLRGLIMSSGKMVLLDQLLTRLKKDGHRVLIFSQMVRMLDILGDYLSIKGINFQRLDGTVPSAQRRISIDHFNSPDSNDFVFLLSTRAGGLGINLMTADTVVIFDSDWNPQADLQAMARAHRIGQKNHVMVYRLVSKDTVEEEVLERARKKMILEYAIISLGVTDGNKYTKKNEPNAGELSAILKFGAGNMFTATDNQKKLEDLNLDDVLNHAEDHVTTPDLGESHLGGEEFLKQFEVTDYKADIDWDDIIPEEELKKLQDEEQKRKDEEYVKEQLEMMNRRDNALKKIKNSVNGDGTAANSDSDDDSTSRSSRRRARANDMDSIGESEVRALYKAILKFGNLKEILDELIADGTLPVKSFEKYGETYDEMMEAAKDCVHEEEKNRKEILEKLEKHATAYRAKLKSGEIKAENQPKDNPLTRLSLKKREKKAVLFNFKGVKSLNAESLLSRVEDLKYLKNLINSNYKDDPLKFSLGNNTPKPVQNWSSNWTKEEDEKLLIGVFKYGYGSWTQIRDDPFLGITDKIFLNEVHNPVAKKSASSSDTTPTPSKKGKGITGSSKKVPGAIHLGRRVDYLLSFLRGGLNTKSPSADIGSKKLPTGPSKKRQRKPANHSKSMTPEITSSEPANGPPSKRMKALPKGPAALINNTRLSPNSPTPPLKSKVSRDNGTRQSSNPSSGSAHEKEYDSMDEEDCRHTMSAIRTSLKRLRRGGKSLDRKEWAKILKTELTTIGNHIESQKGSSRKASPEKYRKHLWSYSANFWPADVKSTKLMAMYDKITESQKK

SMILES | Percent Effect [1] | Percent Effect [2] | Percent Effect [3] | Percent Effect [4] | Percent Effect (Trypanosoma cruzi) | Percent Effect [5] | Percent Effect [6] | Percent Effect (Homo sapiens) | Percent Effect [7] | Percent Effect [8] | Percent Effect [9]
Cc1cccc(-c2ccc3nc(C4CCN(CC5CC5)CC4)nn3c2)c1 | -0.334% | 5.48% | -2.67% | 13.9% | 3.77% | -0.399% | 10.2% | 8.44% | 3.12% | 8.64% | -2.92%
COc1cc(C(C)=O)ccc1OCC(=O)N(C)Cc1cnn(C)c1 | -4.48% | 21.1% | -7.57% | 7.64% | 4.76% | 1.44% | 6.18% | 6.99% | 6.4% | 25.9% | -10.6%
O=C(NCCOc1cccc(Cl)c1)C1CC(=O)N(CC2CC2)C1 (centres undefined) | -3.05% | 26.3% | 6.34% | -5.8% | 6.82% | 4.32% | 13.3% | -1.81% | 4.43% | 25.9% | -10.9%
CCS(=O)(=O)N1CCC2(CC1)CC(Oc1ccccn1)CO2 (centres undefined) | -0.483% | 10.4% | 4.49% | -1.15% | -5.23% | 7.1% | 11% | 17.8% | 2.12% | 3.85% | -7.08%
